Shown are actives, neighbours in structure and some others; about 2.4% of the full set was active somewhere.
D2 ag-1: human D2 receptor agonism in beta-arrestin assay; 360,000 compounds, 0.084% hits; DiscoveRx PathHunter D2 beta-arrestin, luminescence, 90 min; 100% = 57 uM dopamine signal; P14416; activation, % (no concentration beside the values); in the data active means activation above about 40%; inconclusive means between about 15% and that limit
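DiscoveRx PathHunter D2 beta-arrestin cells (2,100/well) attached overnight, then compound-stimulated 90 min at 37 C in HBSS/10 mM HEPES/0.1% Tween-20 buffer; beta-galactosidase complementation read by luminescence after 1 h at ambient temperature. Dopamine 57 uM final (EC100) as control.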
D2 antag: antagonists of human D2 dopamine receptor; P14416; HEK293 TREx D2 cells, calcium flux, dopamine EC80; inhibition, % at 10 µM; 340,000 compounds, 2% hits; in the data active means inhibition above about 30%; inactive means below that, where a call was filed; further: 0% is about no effect
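Calcium mobilization kinetics were recorded at 1 s intervals in tetracycline-induced HEK293 T-REx D2 cells, first for 180 s after compound addition and then 180 s after EC80 dopamine.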
D2 PAM-1: potentiates the human D2 dopamine receptor allosterically; DiscoveRx D2 beta-arrestin cells, luminescence, 90 min; 100% = 57 uM dopamine signal; AID 624464; 360,000 compounds, 0.23% hits; P14416; potentiation, % (concentration not given with the values); in the data active means potentiation above about 50%; inconclusive means mostly about 30% to 49%
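D2 cells co-treated with compound plus 50 nM dopamine (EC20) for 90 min at 37 deg C to detect potentiation. Beta-arrestin recruitment was read as enzyme-fragment luminescence after 1 h at ambient temperature. Full response was set by 57 uM dopamine.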
D2 PAM-2: D2 dopamine receptor (human) potentiation; HEK293 T-REx D2, calcium flux, EC20 dopamine potentiation; potentiation, % at 10 µM; 340,000 compounds, 0.34% hits; AID 485347;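 active means potentiation over 3 SD above the plate norm, cut at about 30% in these data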; further: 0% is about no effect
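Potentiation of an EC20 dopamine calcium response is measured in a force-coupled, tetracycline-inducible Hek293 Trex D2 line. Compound-only kinetic reads over 180 s flag agonists before dopamine addition.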
D2 ag-2: activates the human D2 dopamine receptor; P14416; HEK293 T-REx D2 cells, calcium flux agonist mode; activation, % at 2 µM; 340,000 compounds, 0.53% hits;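 active means activation over 3 SD above normal in the single-dose calcium agonist read, cut at about 30% in these data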; further: 0% is about no effect
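Tetracycline-induced HEK293 Trex cells with D2 receptor force-coupled to calcium signaling, plated overnight at 30 C and loaded with no-wash calcium dye. Calcium flux read kinetically for 180 s after compound addition; responses flag agonists.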
D3 arrestin ag: D3 receptor agonism confirmed, beta-arrestin readout; 2,300 compounds, 4% hits; DiscoveRx D3 beta-arrestin cells, luminescence, 90 min; Potency, µM (highest dose often 76.9 µM), without a hit: top-dose activation, most hits filed as activators; shares compounds with D2 ag-2; AID 720506;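 further: potency means the concentration at half of the fitted maximal effect; 100% = dopamine control response; nearly all actives have a fitted effect of over 70% in size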
Target sequence (P35462 whole entry, looked up): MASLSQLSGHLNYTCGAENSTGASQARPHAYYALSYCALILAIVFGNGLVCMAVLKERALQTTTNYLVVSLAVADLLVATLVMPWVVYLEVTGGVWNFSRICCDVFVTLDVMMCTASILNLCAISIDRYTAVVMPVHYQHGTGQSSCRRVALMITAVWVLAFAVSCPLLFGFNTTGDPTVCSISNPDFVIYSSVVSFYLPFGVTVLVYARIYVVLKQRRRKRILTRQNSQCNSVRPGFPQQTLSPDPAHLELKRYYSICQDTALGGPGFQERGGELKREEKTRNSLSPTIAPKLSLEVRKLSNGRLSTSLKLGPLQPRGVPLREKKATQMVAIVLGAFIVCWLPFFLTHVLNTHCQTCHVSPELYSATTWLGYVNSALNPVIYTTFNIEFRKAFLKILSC
D2 ag-3: D2 receptor agonism, beta-arrestin counterscreen | shares compounds with D2 ag-2 | DiscoveRx PathHunter D2 beta-arrestin, luminescence, 90 min; response scale: percent relative to full dopamine signal | Potency, µM (doses to about 76.9 µM), without a hit: top-dose activation, hits mostly activators | 2,300 compounds, 5.9% hits | AID 720507; further: potency means the concentration at half of the fitted maximal effect; % of control where 0% means no effect; nearly all actives have a fitted effect of over 70% in size
* = called active by the depositor; ? = inconclusive; . = not tested or not shown. Unless noted, the call rests on the fitted dose curve; in most records, active means well fitted activation curve with a large enough effect; inconclusive means small, poorly fitted or top-dose-only effect; inactive means flat fitted curve, though single readings scatter.

SMILES	D2 ag-1	D2 antag	D2 PAM-1	D2 PAM-2	D2 ag-2	D3 arrestin ag	D2 ag-3
CCCC(C)C(=O)Nc1ncc(S(=O)(=O)c2ccc([N+](=O)[O-])cc2)s1 (stereo not drawn)	14	19	11	10	23	?	24%
O=C(O)c1cccc(-n2c(/C=C/c3ccc([N+](=O)[O-])cc3)nc3ccccc3c2=O)c1	-2	13	0	4	0	9%	6%
O=S(=O)(NCC(c1cccnc1)N1CCN(c2ccccc2)CC1)c1cccs1 (stereo not drawn)	9	-18	9	-8	15	-4%	4%
CCOc1ccccc1N=Nc1c(C)[nH]n(C(N)=S)c1=O	-4	-1	2	7	0	.	.
COC(=O)c1[nH]c2cc(OC)ccc2c1NC(=O)CCN1CCN(c2cccc(C)c2C)CC1	-1	57*	-11	-8	1	8%	-1%
COc1cccc(CN2CCN(c3ncccn3)CC2)c1OC	?	60*	10	-18	81*	14%	?
COc1ccc(NC(=O)C2CCCN(CCCc3ccccc3)C2)cc1OCC(C)C (stereo not drawn)	13	80*	-47	-26	75*	-11%	?
CC(C)OC(=O)c1c(NC(=O)CCC(=O)O)sc2c1CCCCC2	-2	3	-10	7	1	.	.
CCCOc1ccc(CSc2nnc(CCC)n2N)cc1	-3	0	-1	2	0	.	.
COc1ccccc1Oc1ccc(S(=O)(=O)N2CCOCC2)cc1S(=O)(=O)N1CCOCC1	-4	1	-4	-14	44*	1%	-1%
CCCCc1nnc(NC(=O)COc2ccc3c(C)cc(=O)oc3c2)s1	.	1	.	-4	1	.	.
Cc1ccccc1N(CC(N)=O)S(C)(=O)=O	1	-1	-13	4	1	.	.
Cc1c(C(=O)NCc2ccc(Cl)c(Cl)c2)sc(=O)n1Cc1ccc(C(=O)N(C)C)cc1	10	.	-3	.	.	.	.
O=C(CNS(=O)(=O)c1ccccc1)OCc1cccc([N+](=O)[O-])c1	-1	-18	-21	-18	41*	-1%	0%
CCN1C(C(=O)Nc2cc(C)on2)=C(O)c2ccccc2S1(=O)=O	-2	14	-1	4	38*	3%	12%
CSc1cccc(NC(=O)CCCOc2cc(=O)n(C)c3ccccc23)c1	1	.	-7	.	.	.	.
COc1ccc(OC2C(=O)N(c3ccc(C)c(C)c3)C2c2ccc(OC)c(OC)c2)cc1 (stereo not drawn)	0	1	2	-22	54*	-9%	-2%
C/C(=N\NC(=O)CN1CCCCC1)c1ccccc1O	9	85*	-19	-30	65*	10%	13%
O=C(CN1C(=O)COc2ccccc21)NCCCN1CCN(Cc2ccccc2)CC1	-1	10	-18	-16	1	.	.
Cc1ccc(S(=O)(=O)N(C)C)cc1NC(=O)C1CCN(C(=O)Nc2ccccc2)CC1	0	73*	-30	-29	1	-2%	-4%
O=C(NCc1cccnc1)C(=O)NCC(c1ccco1)N1CCN(c2ccccc2F)CC1 (stereo not drawn)	41*	-18	6	-21	63*	-4%	?
NC(=O)CSc1ncc2c(n1)-c1ccccc1N(Cc1ccc(F)cc1)S2(=O)=O	.	.	.	-6	-1	.	.
CCCCCCCCOc1ccc(C2CC(=O)NC2=O)cc1 (stereo not drawn)	-4	-1	-9	1	1	.	.
Nc1c(N(CCC2=CCCCC2)C(=O)COc2ccc(F)cc2)c(=O)[nH]c(=O)n1Cc1ccccc1	0	-13	-3	-9	1	.	.
Cc1cc(Cl)ccc1NC(=S)N(CCCN1CCOCC1)Cc1cccs1	-5	-8	-24	2	2	.	.
SMILES	D2 ag-1	D2 antag	D2 PAM-1	D2 PAM-2	D2 ag-2	D3 arrestin ag	D2 ag-3
CCOC(=O)c1c(NC(=O)CCCOc2ccc(C(C)(C)C)cc2)sc2c1CCCC2	.	.	.	14	-1	.	.
COc1ccc(NC(=O)C2(C)CCN2C)cc1OC (stereo not drawn)	-4	.	-11	.	.	.	.
COc1cc(OC)cc(-c2c(-c3cccs3)c3cc(-c4ccc(SC)cc4)ccc3n2C)c1	2	58*	-2	1	0	7%	1%
Cc1ccc(C(=O)N2CCN(Cc3ccc4c(c3)OCO4)CC2)o1	3	.	-35	.	.	11%	6%
COc1ccc(-c2nn(-c3ccccc3)cc2C(=O)NC(=S)Nc2cc(Cl)ccc2Cl)cc1	-1	3	-6	12	-1	.	.
CCc1ccccc1NC(=O)c1nnn(-c2ccc(F)cc2)c1C	.	.	.	1	0	.	.
OC(CN1CCCCC1)Cn1c2ccccc2c2cc(Br)ccc21 (stereo not drawn)	7	80*	-10	-28	39*	15%	-1%
COc1ccccc1C(=O)NC1CCCc2ccccc21 (stereo not drawn)	2	8	-5	2	2	.	.
Cc1cccc(CN2CCN(CC(=O)NCc3ccc(Cl)cc3)C2=O)c1	.	.	.	-11	.	.	.
CCOC(=O)N1CCC(NC(=O)c2ccc(CS(=O)c3cccc(Cl)c3)o2)CC1 (stereo not drawn)	1	54*	-7	-15	44*	-3%	0%
COc1cccc(CC(=O)OCc2csc(CC(=O)Nc3ccccc3C)n2)c1	-1	16	12	-2	1	-1%	-3%
CC1CCN(S(=O)(=O)c2ccc(NC(=O)CN3CCN(c4ccccc4)CC3)cc2)CC1	?	59*	9	-29	45*	2.2µM*	?
O=C(CC1SC(N2CCCC2)=NC1=O)Nc1ccc(C(=O)NCCOc2ccccc2F)cc1 (stereo not drawn)	2	52*	-14	-24	66*	?	9%
Cc1ccc(CN2CCN(c3ccccn3)CC2)s1	65*	94*	68*	12	-2	?	0.16µM*
COc1ccc(-c2c(-c3cc(OC)cc(OC)c3)n(C)c3ccc(-c4ccc(S(N)(=O)=O)cc4)cc23)cc1	-2	-7	-7	-5	0	-4%	5%
CN(C)S(=O)(=O)c1cccc(CNCC2COc3ccccc3O2)c1 (stereo not drawn)	12	106*	-8	-27	77*	?	29%
COc1ccc(NC(=S)N(CCCN2CCC(C)CC2)Cc2cccs2)cc1Cl	-3	5	-22	-8	0	.	.
O=C(c1ccco1)N1CCN(CCOCCOc2cccc3ccccc23)CC1	?	77*	20	-18	66*	7.9µM*	25µM*
COc1ccccc1/C=N/NC(=O)c1ccc(CN2C(=O)c3cccc4cccc2c34)cc1	-4	-13	-5	-8	0	-4%	2%
CCc1noc(C)c1C(=O)NNC(=O)COc1ccccc1C	-2	24	-1	-6	1	-6%	-5%

Bioassay records (PubChem)
